This is part of a sample that, as a whole, favours compounds with a hit. Of some 83,000 tested, about 20% had one in any assay.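 Step 1: grow cells in 96-well plates. Step 2: add test compound at a single concentration. Step 3: incubate 48 h. Step 4: record percent growth.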 Activity calls are given as the source filed them. The calls were made as follows: active = growth percent below 10; inactive = the rest.
Columns and labels:
Assay in all cases: NCI-60 one-dose screen, 48 h (100 = growth as untreated, 0 = no growth, -100 = all killed)
Settings in all cases: 10 µM unless noted
[1] = system: HCT-15 colon
[2] = system: HT29 colon
[3] = system: SNB-75 CNS
[4] = system: SNB-19 CNS
[5] = system: U251 CNS
[6] = system: PC-3 prostate
[7] = system: SK-MEL-5 melanoma
[8] = system: UACC-62 melanoma
[9] = system: LOX IMVI melanoma
[10] = system: SK-MEL-28 melanoma

Measured: growth

CCC(C)(C)c1ccc(OCCCCCCN2CCNCC2)cc1
active: [1] -36.1% | [2] 8.87% | [9] -47.1%
inactive: [3] 60.5% | [4] 68.6% | [5] 18.8% | [6] 64.3% | [7] 34.2% | [8] 85.6% | [10] 74.2%

CCCCS(=O)(=O)c1cc(Nc2ccc(O)c3c2C(=O)c2ccccc2C3=O)ccc1C
inactive: [1] 66.8% | [2] 51.5% | [3] 106% | [4] 66.7% | [5] 80.7% | [6] 80.7% | [8] 32.8% | [9] 51.5% | [10] 71.5%
active: [7] -13.5%

CC(C)(C)OC(=O)N1C/C(=C\c2ccccc2)C(=O)/C(=C/c2ccccc2)C1
inactive: [1] 96.5% | [2] 94.1% | [3] 74.9% | [4] 91.2% | [5] 90.5% | [6] 81% | [7] 108% | [8] 84% | [9] 95.1% | [10] 107%

CC(C)(C)c1ccc(OCCOC(=O)CBr)cc1
inactive: [1] 97.9% | [2] 104% | [3] 84.6% | [4] 104% | [5] 103% | [6] 110% | [7] 97% | [8] 93.6% | [9] 97.8% | [10] 107%

COC(=O)C(Cc1cnc[nH]1)N1CC(=O)N2[C@@H](c3ccccc3)SC[C@H]2C1=O (stereo not given in full)
inactive: [1] 107% | [2] 104% | [3] 120% | [4] 106% | [5] 95.2% | [6] 97.4% | [7] 131% | [8] 106% | [9] 97.7% | [10] 117%

CC(=N\N=C(N)N)/C(=N/N=C(N)N)c1ccccc1
inactive: [1] 103% | [2] 42.7% | [3] 88.4% | [4] 68% | [5] 80.7% | [6] 75.2% | [7] 102% | [8] 103% | [9] 95.6% | [10] 110%

Nc1cc2c(cc1Br)[nH]c(=O)c1ccccc12
inactive: [1] 58.3% | [2] 22.4% | [3] 94.3% | [4] 58.6% | [5] 40.3% | [6] 42.9% | [8] 73.4% | [9] 25.1% | [10] 78.4%
active: [7] 0.102%

CC1=NN(c2cccc(Cl)c2)C(=O)/C1=C\c1cn(-c2nc(N3CCOCC3)nc(N3CCOCC3)n2)c2ccccc12
inactive: [1] 107% | [2] 95.4% | [3] 86.4% | [4] 103% | [5] 110% | [6] 93% | [7] 101% | [8] 103% | [9] 95.7% | [10] 116%

CC(=O)CCS(=O)c1ccccc1 (stereo not given)
inactive: [1] 110% | [2] 97.8% | [3] 96% | [4] 98.2% | [5] 97.2% | [6] 94.6% | [7] 102% | [8] 99.6% | [9] 97.1% | [10] 109%

COc1cc([C@@H]2c3cc4c(cc3[C@H](O)[C@H]3COC[C@@H]23)OCO4)cc(OC)c1OC
inactive: [1] 59.1% | [2] 79.1% | [3] 58% | [4] 76.9% | [5] 77.4% | [6] 63.8% | [7] 51% | [8] 42.7% | [9] 75.7% | [10] 69.4%

COc1cccc(Cn2cc3c(c2)-c2oncc2CC3)c1
active: [2] 9.25% | [7] 6.37%
inactive: [1] 18.7% | [3] 25.2% | [4] 39.4% | [5] 31.7% | [6] 27.4% | [8] 46.2% | [9] 34.7% | [10] 51.9%

CCC(C)C1NC(=O)C(CCCCN)NC(=O)C(CCCCN)NC(=O)C(CC(C)C)NC(=O)C(CCCCN)NC(=O)C(C(C)CC)NC(=O)C(C(C)C)NC(=O)C(C(C)CC)NC(=O)C(CCCCN)NC(=O)C(CCCCN)NC(=O)C(C)NC(=O)C(CCCCN)NC(=O)C(CC(C)C)NC1=O (stereo not given)
active: [2] 5.52% | [5] 6.7% | [6] 6.52% | [7] 2.11%
inactive: [1] 35.4% | [3] 36.9% | [4] 20.9% | [8] 22.1% | [9] 50.5% | [10] 48.2%

CCCCCCCCCc1cc[n+](CC(=O)c2ccc([N+](=O)[O-])cc2)cc1
inactive: [3] 23.9% | [4] 13.8% | [10] 12.3%
active: [1] -18.2% | [2] -52.1% | [5] 8.48% | [6] -0.775% | [7] -77.8% | [8] -6.32% | [9] -77.2%

CNc1nc2ncn(C)c2c(=O)[nH]1
inactive: [1] 74% | [2] 98% | [3] 81.3% | [4] 113% | [5] 97.3% | [6] 100% | [7] 101% | [8] 78.3% | [9] 71.6% | [10] 103%

Cc1c(Cc2ccccc2)c(=O)oc2c(C)c(OCC(=O)n3nc(C#N)cc3N)ccc12
inactive: [1] 103% | [2] 95.6% | [3] 81% | [4] 98.9% | [5] 106% | [6] 89% | [7] 103% | [8] 99.1% | [9] 96.7% | [10] 106%

COc1ccc(C(=O)CN2C(=O)NC(c3ccccc3)(c3ccccc3)C2=O)cc1
inactive: [1] 99.5% | [2] 100% | [3] 86.7% | [4] 102% | [5] 101% | [6] 95% | [7] 99.7% | [8] 99.4% | [9] 98% | [10] 103%

CC(=O)Nc1nc(C)c(C(=O)NNC(=O)Nc2ccccc2)s1
inactive: [1] 96.7% | [2] 99% | [3] 98.4% | [4] 93.9% | [5] 102% | [6] 85.2% | [7] 97% | [8] 78.1% | [9] 97.9% | [10] 105%

Cc1cc2c(-c3nc4ccccc4n3C)c(O)c(O)cc2c(O)c1-c1c(C)cc2c(-c3nc4ccccc4n3C)c(O)c(O)cc2c1O
inactive: [1] 78.9% | [2] 25.2% | [3] 69% | [4] 15.4% | [5] 13.5% | [6] 27.3% | [7] 91.3% | [8] 28.9% | [9] 30.4% | [10] 58.1%

COC(=O)/C=C/c1cc(O)c2oc(-c3ccc(O)c(O)c3)c(C(=O)OC)c2c1
active: [3] 7.74% | [7] -13.3%
inactive: [1] 14.1% | [2] 59.8% | [4] 31.7% | [5] 18.1% | [6] 11.4% | [8] 36.6% | [9] 19.1% | [10] 57.2%

CCOC(=O)/C(C#N)=C(/CC)OCC
inactive: [1] 109% | [2] 103% | [3] 90.8% | [4] 106% | [5] 103% | [6] 93.6% | [7] 110% | [8] 110% | [9] 91.4% | [10] 106%

C/C=C/C/C=C/[C@H](C)C[C@H](O)[C@@H]1C[C@@H]2O[C@H]2/C=C/[C@@H]2OC(C)(C)O[C@H]2/C=C/C[C@H](C)CC(=O)O1
inactive: [1] 19.7% | [2] 28.1% | [3] 36.3% | [4] 62.2% | [5] 30% | [6] 57.8% | [7] 31% | [9] 44.3% | [10] 59.3%
active: [8] 8.91%

O=C(Nc1ccc(Cl)c(Cl)c1)O/N=C\c1c(Cl)ccc([N+](=O)[O-])c1Cl
active: [1] -3.17% | [2] -73% | [5] 3.06% | [6] -8.42% | [8] -63.5% | [9] -82.1% | [10] -12.3%
inactive: [3] 16.9% | [4] 49.5% | [7] 48.3%

C[C@]12CC[C@H]3[C@@H](CC[C@H]4C[C@@H](O)CC[C@@]43C)[C@@H]1CC(=O)C2
inactive: [1] 100% | [2] 96.9% | [3] 98.2% | [4] 100% | [5] 97.6% | [6] 99.7% | [7] 111% | [8] 87.6% | [9] 102% | [10] 113%

CCCCCCCCCC(C)NC(=O)CCl (stereo not given)
inactive: [1] 89.6% | [2] 114% | [3] 69.8% | [4] 86.5% | [5] 82.1% | [6] 94.5% | [7] 97.5% | [8] 93.4% | [9] 47.9% | [10] 95.3%

COc1ccc(Oc2[nH]n(C3=Nc4ccccc4Sc4ccccc43)c(=O)c2C#N)cc1
inactive: [1] 101% | [2] 113% | [3] 121% | [4] 101% | [5] 107% | [6] 82.8% | [7] 84.8% | [8] 69.9% | [9] 95.3% | [10] 108%

Cc1[nH]n(C(=S)Nc2nc3cc(Cl)c(F)cc3s2)c(=O)c1N=Nc1ccc(F)c(Cl)c1
inactive: [1] 101% | [2] 112% | [3] 86% | [4] 89.7% | [5] 95.9% | [6] 98.1% | [7] 93.1% | [8] 92.8% | [9] 99% | [10] 106%

O=C(/C=C/c1ccc(Br)cc1)c1ccccc1
inactive: [1] 72.5% | [2] 69.8% | [3] 101% | [4] 86.9% | [5] 69% | [6] 82% | [7] 95.3% | [8] 92.2% | [9] 59.6% | [10] 109%

Reference: PubChem BioAssay (NCI)
